Assay outcomes: PubChem, National Center for Advancing Translational Sciences (NCATS)
AMA1-RON2 inh = inhibitors of Plasmodium falciparum AMA1-RON2 interaction. AlphaScreen AMA1-biotinylated RON2 peptide binding. Potency, µM (titrated, usually from 58.2 µM), hits mostly inhibitors. 0.2% of 360,000 active. AID 720542; also: nearly all actives have a fitted effect of over 45% in size
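AMA1 (3D7) with his tag at 25 nM final met compounds first, then biotinylated RON2 peptide at 25 nM; detection used donor plus acceptor beads, 10 µg/mL apiece, read by AlphaScreen after 30 min at room temperature.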
AmpC inh detg = blocks E. coli AmpC beta-lactamase in detergent assay; Potency, µM (doses to about 114 µM), actives largely listed as inhibitors; 0.041% of 370,000 active; AID 485294; P00811; AmpC hydrolysis of nitrocefin, absorbance 480 nm, 0.01% Triton; also: nearly all actives have a fitted effect of over 25% in size
Target sequence (P00811 whole entry, looked up): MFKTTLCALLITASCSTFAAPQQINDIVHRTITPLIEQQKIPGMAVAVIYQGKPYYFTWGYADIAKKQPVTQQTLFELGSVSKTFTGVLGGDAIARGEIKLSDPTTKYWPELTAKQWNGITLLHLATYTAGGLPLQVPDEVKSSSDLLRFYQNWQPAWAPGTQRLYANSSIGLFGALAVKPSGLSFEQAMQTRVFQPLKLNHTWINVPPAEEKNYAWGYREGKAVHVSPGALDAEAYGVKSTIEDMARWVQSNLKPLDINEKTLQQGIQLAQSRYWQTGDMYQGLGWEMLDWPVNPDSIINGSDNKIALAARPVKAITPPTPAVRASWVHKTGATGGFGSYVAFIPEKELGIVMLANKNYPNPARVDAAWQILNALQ
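20 mM phosphate pH 7.0 + 0.01% (detergent screen) or 0.0001% Triton X-100; 5.3 nM AmpC reagent; cpd preinc 15 min RT; nitrocefin (800 uM stock) to start; A480 q20 s × 4 min; Activity was normalised to no-enzyme and no-compound control wells.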
Pf growth 96h = P. falciparum growth inhibition at 96 hour, primary screen for plastid delayed-death inhibitors | P. falciparum luciferase reporter growth, 96 h | Potency, µM (titrated, usually from 28.7 µM), most hits filed as inhibitors | 6.9% of 320,000 active
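Delayed-death screen, second-generation endpoint: infected erythrocytes, 2% hematocrit, 0.05% parasitemia final; 96 hours at 37 C, 5% CO2; luciferase detection reagent; luminescence decrease equals reduced growth.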
HCV inh = blocks hepatitis C virus; 3.4% of 340,000 active; Huh7.5.1 HCVcc-Cre infection, luciferase reporter, 44 h; Potency, µM (doses to about 41.8 µM), most hits filed as inhibitors; AID 651820
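Seed cells (1,000/well) for 4 h; treat with compound and infect with HCVcc-Cre, moi about 0.5. Incubate 44 h, then detect luciferase activity.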
AmpC inh no detg = blocks E. coli AmpC beta-lactamase in detergent-free assay; AmpC nitrocefin hydrolysis, absorbance 480 nm, 0.0001% Triton; Potency, µM (titrated, usually from 57.1 µM), most hits filed as inhibitors; 0.52% of 330,000 active; AID 485341; also: nearly all actives have a fitted effect of over 20% in size
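20 mM phosphate pH 7.0 + 0.01% (detergent screen) or 0.0001% Triton X-100; 5.3 nM AmpC reagent; cpd preinc 15 min RT; nitrocefin (800 uM stock) to start; A480 q20 s × 4 min; Activity was normalised to no-enzyme and no-compound control wells.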
Pf growth 48h = P. falciparum growth inhibition at 48 hours (one generation) | 5.9% of 310,000 active | AID 504832 | Potency, µM (top dose mostly 28.7 µM), hits mostly inhibitors | P. falciparum luciferase growth in erythrocytes, 48 h
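Luminescence readout; reporter = integrated firefly luciferase in P. falciparum. RBC culture at 2% hematocrit, 0.1% parasitemia final, 37 C/5% CO2; decreased signal taken as growth inhibition.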
Numbers stand for hits. Rows were chosen to be rich in hits. Some 11% of all compounds tested hit in one or more screens of this group. Calls follow the shape of the dose curve; as a rule, active = well fitted curve in the direction sought with a large enough effect; inconclusive = small, poorly fitted or top-dose-only effect, or another doubt; inactive = no such curve, though single readings can be large; an effect the other way counts as inactive or inconclusive.

How did CCSc1nc(-c2ccc(OC)cc2)nc2c1Cc1c(CO)cnc(C)c1O2 do in these assays?
AmpC inh detg: inactive

What do the screens show for `CC(=O)Nc1ccc(C2=NN(C)C(=NCc3ccccc3)SC2)cc1`?
AMA1-RON2 inh: inactive; AmpC inh detg: inactive; Pf growth 96h: 12µM; HCV inh: inactive; AmpC inh no detg: inactive; Pf growth 48h: inconclusive

Results for C#CCOc1ccc2c(c1)c(C(C)=O)c(C)n2Cc1ccccc1 ?
AMA1-RON2 inh: inactive; AmpC inh detg: inactive; Pf growth 96h: inconclusive; HCV inh: inconclusive; AmpC inh no detg: inactive; Pf growth 48h: inconclusive

Results for O=C(Nc1cccc(F)c1)c1oc2ccccc2c1NC(=O)C12CC3CC(CC(C3)C1)C2 ?
AmpC inh detg: inactive

How did CCC1CCCCN1S(=O)(=O)c1ccc(S(=O)(=O)N(Cc2cccs2)C2CC2)cc1 (stereo unspecified) do in these assays?
AMA1-RON2 inh: inactive; AmpC inh detg: inactive; Pf growth 96h: inactive; HCV inh: inconclusive; AmpC inh no detg: inactive; Pf growth 48h: 8.28µM

How did CCOC(=O)C1=C(CSc2nc(C)ccc2C#N)OC(N)=C(C#N)C1c1cccc(OC)c1OC (stereo unspecified) do in these assays?
AMA1-RON2 inh: inactive; AmpC inh detg: inconclusive; Pf growth 96h: 6.6µM; HCV inh: inactive; AmpC inh no detg: inactive; Pf growth 48h: inactive

What do the screens show for `O=C(OC1CCCCC1)c1ccc(NC(=O)c2ccco2)cc1`?
AMA1-RON2 inh: inactive; AmpC inh detg: inactive; Pf growth 96h: 2.9µM; HCV inh: inconclusive; AmpC inh no detg: inactive; Pf growth 48h: inconclusive

Results for COc1ccc(C(=O)Nc2ccc(NC(=O)c3ccccc3)cc2)cc1S(=O)(=O)N1CCOCC1 ?
AMA1-RON2 inh: inactive; AmpC inh detg: inactive; Pf growth 96h: inactive; HCV inh: inconclusive; AmpC inh no detg: inactive; Pf growth 48h: inactive

How did O=C(NC1CC1)C1CCN(C2CCN(C(=O)Cc3ccc4c(c3)OCO4)CC2)CC1 do in these assays?
AMA1-RON2 inh: inactive; AmpC inh detg: inactive; Pf growth 96h: 12µM; HCV inh: inactive; AmpC inh no detg: inactive; Pf growth 48h: inactive

How did Cc1nc2ccccc2nc1OCC(=O)Nc1cc(C(F)(F)F)ccc1N1CCOCC1 do in these assays?
AMA1-RON2 inh: inactive; AmpC inh detg: inactive; Pf growth 96h: inactive; HCV inh: inconclusive; AmpC inh no detg: inactive; Pf growth 48h: 11.7µM

What do the screens show for `Cc1ccc(C)c(CSc2nnc(-c3cccnc3)o2)c1`?
AMA1-RON2 inh: inactive; AmpC inh detg: inconclusive; Pf growth 96h: 13µM; AmpC inh no detg: inactive; Pf growth 48h: inconclusive

Results for COc1ccc(S(=O)(=O)N2CCCC2CNC(=O)c2cccc(OC)c2)cc1 (stereo unspecified) ?
AMA1-RON2 inh: inactive; AmpC inh detg: inactive; Pf growth 96h: inconclusive; HCV inh: inactive; AmpC inh no detg: inactive; Pf growth 48h: inconclusive

How did COc1ccc(Cn2c(CCC(=O)Nc3cccc(OC)c3)nc3cccnc32)cc1 do in these assays?
AmpC inh detg: inactive

What do the screens show for `CCOc1ccc(S(=O)(=O)Nc2nc3ccccc3nc2Cl)cc1`?
AMA1-RON2 inh: inactive; AmpC inh detg: inconclusive; Pf growth 96h: inactive; HCV inh: inactive; AmpC inh no detg: inactive; Pf growth 48h: inactive

What do the screens show for `COC(=O)c1c(-c2ccccc2)csc1NC(=O)c1c(-c2ccccc2)noc1C`?
AMA1-RON2 inh: inactive; AmpC inh detg: inactive; Pf growth 96h: inconclusive; HCV inh: inconclusive; AmpC inh no detg: inactive; Pf growth 48h: 13µM

What do the screens show for `CC(=O)Nc1nonc1-n1nnc(C(=O)NCc2ccccc2)c1C`?
AMA1-RON2 inh: inactive; AmpC inh detg: inactive; Pf growth 96h: 2.33µM; HCV inh: inactive; AmpC inh no detg: inactive; Pf growth 48h: inactive

Results for COc1ccccc1CNC(=O)CN(C)c1nn2c(=O)cc(C)nc2s1 ?
AmpC inh detg: inactive

How did Cc1ccc(NC(=O)CSc2nc(N)c3cc4c(nc3n2)CCCC4)cc1 do in these assays?
AMA1-RON2 inh: inactive; AmpC inh detg: inactive; Pf growth 96h: inactive; HCV inh: inactive; AmpC inh no detg: 14µM; Pf growth 48h: inactive

What do the screens show for `Cc1ccc(C(=O)c2cnc3ccccc3c2-c2ccccc2)cc1`?
AMA1-RON2 inh: inactive; AmpC inh detg: inconclusive; Pf growth 96h: 10µM; HCV inh: inconclusive; AmpC inh no detg: inactive; Pf growth 48h: 13µM

What do the screens show for `O=C(C[n+]1ccn(CCCNP2(=O)C=C(c3ccccc3)OC(c3ccccc3)=C2)c1)c1cccs1`?
AMA1-RON2 inh: inactive; AmpC inh detg: inactive; Pf growth 96h: inconclusive; HCV inh: inactive; AmpC inh no detg: inactive; Pf growth 48h: inconclusive

How did COc1ccc(Nc2ncc(C(=O)N3CCN(Cc4ccccc4)CC3)c3ccccc23)cc1 do in these assays?
AMA1-RON2 inh: inactive; AmpC inh detg: inactive; Pf growth 96h: inconclusive; HCV inh: 10µM; AmpC inh no detg: inactive; Pf growth 48h: inconclusive

Results for CCOC(=O)CN(C(=O)CSc1nnc2c(n1)[nH]c1ccc(F)cc12)c1ccccc1 ?
AMA1-RON2 inh: inactive; AmpC inh detg: inactive; Pf growth 96h: inactive; HCV inh: inactive; AmpC inh no detg: inactive; Pf growth 48h: 13µM

What do the screens show for `COc1ccc(C2c3c(n(C)c4ccccc34)C(=O)N2CC(=O)Nc2ccccc2Cl)cc1` (stereo unspecified)?
AmpC inh detg: inactive

Results for CCOc1c(Cl)cc(CNC(C)C(O)c2ccccc2)cc1OC (stereo unspecified) ?
AMA1-RON2 inh: inactive; AmpC inh detg: inactive; Pf growth 96h: inactive; HCV inh: inactive; AmpC inh no detg: inactive; Pf growth 48h: 1.5µM

What do the screens show for `Cc1nc2ccccc2c2c1CC(C(C)(Cl)Br)O2` (stereo unspecified)?
AMA1-RON2 inh: inactive; AmpC inh detg: inactive; Pf growth 96h: inactive; HCV inh: 3.2µM; AmpC inh no detg: inactive; Pf growth 48h: inconclusive

How did COc1ccc(Oc2nc(-c3ccccc3)ncc2C(=O)O)cc1 do in these assays?
AMA1-RON2 inh: inactive; AmpC inh detg: inactive; Pf growth 96h: inactive; HCV inh: inactive; AmpC inh no detg: inactive; Pf growth 48h: inactive

What do the screens show for `COC(=O)C1=C(N)OC2=C(C(=O)CCC2)C1c1ccc2c(c1)OCO2` (stereo unspecified)?
AMA1-RON2 inh: inactive; AmpC inh detg: inactive; Pf growth 96h: inactive; HCV inh: inactive; AmpC inh no detg: inactive; Pf growth 48h: inactive

What do the screens show for `CCC1CCCCN1S(=O)(=O)c1ccc(S(=O)(=O)N(Cc2ccccn2)CC2CCCO2)cc1` (stereo unspecified)?
AMA1-RON2 inh: inactive; AmpC inh detg: inactive; Pf growth 96h: inactive; HCV inh: inactive; AmpC inh no detg: inactive; Pf growth 48h: inactive
